Assay results from PubChem BioAssay.
Calls of active or inactive are those of the source.

Assays:
[1] = E. coli DRC41 culture turbidity changes, primary screen, E. coli filamentation inducer project, strain DRC41, OD650, 48 h (AID 1152);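 further: E. coli MC1000 strain DRC41 lacking acrAB efflux pump and sulA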; details: E. coli DRC41 (acrAB sulA), higher = more signal, called active from +8 up or from −8 down
[2] = small-molecule binders of probe aLefty1, primary screen, biochemical, small-molecule microarray, 635/667 nm fluorescence (AID 1153); details: higher = more signal;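 further: score merges spot fluorescence with signal-to-noise ratio from the scanned slide images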
[3] = PSAC antagonists in infected red cells, primary screen, cell-based, P. falciparum Indochina, OD700, 1 h (AID 1154); details: P. falciparum Indochina infected RBC osmotic lysis, higher = more signal, called active from +8 up or from −8 down
[4] = PSAC antagonists in infected red cells, primary screen, cell-based, P. falciparum Indochina, OD700, 2 h (AID 1155);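 further: lysis reports solute entry through the parasite surface anion channel PSAC; channel blockers reduce lysis of infected cells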; details: P. falciparum Indochina infected erythrocytes, osmotic lysis OD700; higher = more signal, called active from +8 up or from −8 down
[5] = osmotic lysis modulators in infected erythrocytes, primary screen, PSAC antagonist project, cell-based, P. falciparum Indochina, OD700, 3 h (AID 1156); details: higher = more signal, called active from +8 up or from −8 down
[6] = PSAC antagonists in infected red cells, primary screen, cell-based, P. falciparum Indochina, OD700, 18 h (AID 1157); details: P. falciparum Indochina infected erythrocytes, osmotic lysis OD700, 18 h; higher = more signal, called active from +8 up or from −8 down
[7] = modulators of S6 phosphorylation in cells, primary screen, cell-based, A549, cytoblot, luminescence, serum-stimulated (AID 1158); details: A549 phospho-S6 cytoblot, 5 h, higher = more signal;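 further: serum-stimulated A549 lung adenocarcinoma cells; signal is phosphorylated S6 detected by cytoblot immunostaining with HRP secondary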
[8] = molecular target: NADPH oxidase 2 (Homo sapiens) (UniProt P04839); test: NOX2-dependent H2O2 signal modulators, primary screen, NOX inhibitor project, cell-based, HEK293-NOX2, PMA-stimulated, Amplex Red fluorescence (AID 1159); details: 45 min, higher = more signal, called active from +8 up or from −8 down; further: test concentration not given here
[9] = molecular target: NADPH oxidase 4 (Homo sapiens) (UniProt Q9NPH5); test: NOX4-dependent H2O2 signal modulators, primary screen, NOX inhibitor project, cell-based, HEK293-NOX4, tetracycline-induced, Amplex Red fluorescence (AID 1160); details: 45 min, higher = more signal, called active from +8 up or from −8 down
[10] = molecular target: NADPH oxidase 5 (Homo sapiens) (UniProt Q96PH1); test: NOX5-dependent H2O2 signal modulators, primary screen, NOX inhibitor project, cell-based, HEK293-NOX5, Amplex Red fluorescence (AID 1161); details: HEK293-NOX5, ionomycin, 45 min, higher = more signal
[11] = A549 cell viability effects, profiling panel, calcein-AM fluorescence, 48 h, basal (AID 1162); details: higher = more signal; further: test concentration not given here
[12] = adipocyte viability effects, profiling panel, cell-based, 3T3-L1 adipocytes, calcein-AM fluorescence, 48 h, basal (AID 1163); details: 3T3-L1 adipocytes viability, higher = more signal; further: test concentration not given here
[13] = HepG2 cell viability effects, profiling panel, calcein-AM fluorescence, 48 h, basal (AID 1164); details: higher = more signal; further: test concentration not given here
[14] = MM1S cell viability effects, profiling panel, calcein-AM fluorescence, 48 h, basal (AID 1165); details: higher = more signal;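 further: viability of MM1S multiple myeloma cells under basal unstimulated conditions; test concentration not given here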
[15] = basal RPMI8226 viability, no added stimulus, profiling panel, cell-based, calcein-AM fluorescence, 48 h, PK04 Diversity Set (AID 1166); details: RPMI8226 myeloma viability, higher = more signal;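 further: cells grown under basal conditions without added stimulus; test concentration not given here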
[16] = basal HepG2 mitochondrial membrane potential changes, profiling panel, cell-based, JC-1 fluorescence, 24 h, 100 nL compound (AID 1167); details: higher = more signal; further: test concentration not given here
[17] = basal 3T3-L1 adipocyte mitochondrial potential changes, profiling panel, cell-based, JC-1 fluorescence, 3T3-L1 adipocytes, 24 h, 100 nL compound (AID 1168); details: JC-1 mitochondrial fluorescence, higher = more signal, called active from +8 up or from −8 down; further: test concentration not given here
[18] = basal RPMI8226 mitochondrial membrane potential changes, profiling panel, cell-based, JC-1 fluorescence, 24 h, 100 nL compound (AID 1169); details: RPMI8226 myeloma, JC-1 mitochondrial potential fluorescence, higher = more signal; further: test concentration not given here
[19] = basal MM1S mitochondrial membrane potential changes, profiling panel, cell-based, JC-1 fluorescence, 24 h, 100 nL compound (AID 1170); details: higher = more signal; further: test concentration not given here
[20] = A549 lung cancer cell viability effects, profiling panel, resazurin fluorescence, 24 h, PK04 Diversity Set (AID 1171); details: higher = more signal, called active from +8 up or from −8 down; further: test concentration not given here

Chain of NADPH oxidase 2 (Homo sapiens) (P04839 whole entry, looked up): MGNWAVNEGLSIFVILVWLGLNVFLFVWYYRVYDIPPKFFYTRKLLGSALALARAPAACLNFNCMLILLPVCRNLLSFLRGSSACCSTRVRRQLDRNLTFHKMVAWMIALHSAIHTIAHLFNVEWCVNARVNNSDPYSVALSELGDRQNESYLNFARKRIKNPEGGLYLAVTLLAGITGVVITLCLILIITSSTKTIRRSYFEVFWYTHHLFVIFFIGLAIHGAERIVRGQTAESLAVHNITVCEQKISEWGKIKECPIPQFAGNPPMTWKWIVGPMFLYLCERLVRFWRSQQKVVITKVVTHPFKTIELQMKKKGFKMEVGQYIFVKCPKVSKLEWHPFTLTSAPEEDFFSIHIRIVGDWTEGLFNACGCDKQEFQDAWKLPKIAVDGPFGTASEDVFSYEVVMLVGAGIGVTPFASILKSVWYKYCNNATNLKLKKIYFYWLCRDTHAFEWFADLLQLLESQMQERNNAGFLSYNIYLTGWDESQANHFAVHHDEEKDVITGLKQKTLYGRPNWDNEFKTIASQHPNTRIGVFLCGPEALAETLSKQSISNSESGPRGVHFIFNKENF
Chain of NADPH oxidase 4 (Homo sapiens) (Q9NPH5 whole entry, looked up): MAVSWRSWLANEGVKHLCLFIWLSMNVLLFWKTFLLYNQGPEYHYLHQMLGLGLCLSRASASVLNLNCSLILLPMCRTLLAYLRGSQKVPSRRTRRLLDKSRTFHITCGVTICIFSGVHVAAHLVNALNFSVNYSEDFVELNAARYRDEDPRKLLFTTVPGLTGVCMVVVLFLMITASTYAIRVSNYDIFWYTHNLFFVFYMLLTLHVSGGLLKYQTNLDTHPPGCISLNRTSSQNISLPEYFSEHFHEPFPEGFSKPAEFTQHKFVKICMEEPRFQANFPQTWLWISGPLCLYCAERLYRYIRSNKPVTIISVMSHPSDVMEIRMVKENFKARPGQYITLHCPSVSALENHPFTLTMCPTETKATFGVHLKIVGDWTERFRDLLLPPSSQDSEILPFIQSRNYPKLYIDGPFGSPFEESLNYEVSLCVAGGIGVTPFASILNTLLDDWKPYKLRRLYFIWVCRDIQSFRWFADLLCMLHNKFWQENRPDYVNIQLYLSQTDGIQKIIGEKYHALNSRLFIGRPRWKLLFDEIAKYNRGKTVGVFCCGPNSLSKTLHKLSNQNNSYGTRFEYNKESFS
Chain of NADPH oxidase 5 (Homo sapiens) (Q96PH1 whole entry, looked up): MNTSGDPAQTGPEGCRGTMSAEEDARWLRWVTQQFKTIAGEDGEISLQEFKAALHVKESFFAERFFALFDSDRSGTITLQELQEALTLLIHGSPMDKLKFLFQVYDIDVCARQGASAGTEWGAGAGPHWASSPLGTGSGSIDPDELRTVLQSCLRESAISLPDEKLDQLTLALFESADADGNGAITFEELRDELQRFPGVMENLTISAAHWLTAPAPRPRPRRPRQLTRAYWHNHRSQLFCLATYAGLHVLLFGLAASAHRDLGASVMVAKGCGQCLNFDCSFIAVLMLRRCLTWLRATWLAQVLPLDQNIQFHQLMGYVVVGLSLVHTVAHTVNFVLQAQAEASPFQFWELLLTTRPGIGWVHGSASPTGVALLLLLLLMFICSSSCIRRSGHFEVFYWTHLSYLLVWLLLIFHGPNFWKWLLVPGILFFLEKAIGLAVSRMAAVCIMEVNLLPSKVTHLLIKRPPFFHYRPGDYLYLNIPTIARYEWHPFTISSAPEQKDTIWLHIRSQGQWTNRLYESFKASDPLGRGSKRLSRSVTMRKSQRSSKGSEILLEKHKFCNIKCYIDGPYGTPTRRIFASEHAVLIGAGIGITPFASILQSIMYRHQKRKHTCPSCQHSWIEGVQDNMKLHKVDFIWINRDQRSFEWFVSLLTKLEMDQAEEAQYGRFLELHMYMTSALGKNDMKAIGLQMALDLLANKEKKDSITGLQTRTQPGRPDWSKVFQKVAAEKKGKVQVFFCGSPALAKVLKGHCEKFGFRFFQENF

SMILES | z-score [1] | composite z-score [2] | z-score [3] | z-score [4] | z-score [5] | z-score [6] | z-score [7] | z-score [8] | z-score [9] | z-score [10] | z-score [11] | z-score [12] | z-score [13] | z-score [14] | z-score [15] | z-score [16] | z-score [17] | z-score [18] | z-score [19] | z-score [20]
C=CCNC(=O)[C@H]1[C@@H]2C(=O)O[C@@H](c3ccccc3)[C@@H](c3ccccc3)N2[C@@H](c2ccccc2OCCO)[C@]12C(=O)N(C(=O)OCCOC)c1ccccc12 | -0.557 (inactive) | 0.162 | 2.31 (inactive) | 1.1 (inactive) | -0.337 (inactive) | 0.973 (inactive) | 0.015 | 1.14 (inactive) | 0.676 (inactive) | 0.348 | -1.25 | -0.575 | -1.3 | -3.05 | -3.82 | 0.387 | -0.49 (inactive) | -0.919 | -1.19 | -1.04 (inactive)
COc1ccccc1CN1C(=O)c2ccccc2[C@@H](C(=O)NCCCN(C)C)[C@@H]1c1ccc(CO)cc1 | 1.21 (inactive) | -0.552 | 2.02 (inactive) | -0.141 (inactive) | 0.445 (inactive) | -0.583 (inactive) | 0.506 | 0.676 (inactive) | -0.436 (inactive) | -2.04 | 1.29 | 0.608 | 1.07 | 0.376 | 0.0552 | 3.31 | 0.629 (inactive) | 0.262 | 0.325 | 0.997 (inactive)
C=C(COC)C(=O)CC[C@@H](OC(=O)c1cccnc1)c1cccc(OCCO)c1 | 0.857 (inactive) | 0.571 | 13.9 (active) | 1.86 (inactive) | 1.21 (inactive) | 0.454 (inactive) | 0.28 | -3.15 (inactive) | -0.703 (inactive) | -1.33 | -0.0547 | 0.627 | -0.714 | -3.31 | -1.71 | 0.082 | 0.195 (inactive) | -0.26 | -1.78 | 0.9 (inactive)
CC(=O)c1ccc(C(O)C2C=CC3C(=O)NC(=O)C3N2Nc2ccc(Cl)cc2Cl)cc1 (stereo not given) | -2.32 (inactive) | 0.0267 | 2.38 (inactive) | 0.738 (inactive) | 1.15 (inactive) | 1 (inactive) | -0.497 | -0.826 (inactive) | -5.81 (inactive) | -3.8 | -0.807 | -0.458 | -1.28 | -0.124 | -0.344 | -0.976 | -1.4 (inactive) | 0.574 | 0.863 | -0.743 (inactive)
COC(=O)[C@@]1(Cc2ccc(F)cc2)[C@H]2c3cc(C(=O)N4CCCC4)n(CCO)c3C[C@H]2CN1C(=O)c1ccccc1 | -1.56 (inactive) | -0.193 | 2.59 (inactive) | 0.279 (inactive) | 1.48 (inactive) | 0.716 (inactive) | 0.871 | 0.54 (inactive) | 2 (inactive) | 0.15 | 0.448 | -0.35 | -0.885 | 0.309 | -0.929 | 1.04 | 0.379 (inactive) | -0.249 | -0.996 | 0.11 (inactive)
C=CCC(OC(C)=O)[C@@H]1[C@@H](N(Cc2ccc(-c3cccc(C(F)(F)F)c3)o2)C(=O)c2cccc3ccccc23)c2cc(OCCCO)ccc2N1C(=O)c1ccc2ccccc2c1 (stereo not given in full) | -0.0766 (inactive) | 0.179 | 0.785 (inactive) | 0.434 (inactive) | 2.22 (inactive) | 0.286 (inactive) | 0.813 | -2.13 (inactive) | -1.74 (inactive) | -1.76 | 0.281 | 2.03 | 0.723 | -0.21 | -1.99 | 2.7 | -0.689 (inactive) | -0.556 | -0.102 | -0.453 (inactive)
COCCOC(=O)N1C(=O)[C@@]2(c3cc(C#CCC(C(=O)OC)C(=O)OC)ccc31)[C@H](C(N)=O)[C@H]1C(=O)O[C@H](c3ccccc3)[C@H](c3ccccc3)N1[C@@H]2c1ccc(OCCO)cc1 | -0.886 (inactive) | 0.146 | 28.9 (active) | 16.1 (active) | -1.71 (inactive) | 2.01 (inactive) | -0.275 | 1.75 (inactive) | 1.24 (inactive) | 0.515 | -0.0635 | 0.0923 | 0.103 | -2.16 | -3.21 | -1.47 | 0.47 (inactive) | -1.09 | -1.26 | 0.214 (inactive)
C=CCC(OC(C)=O)[C@@H]1[C@@H](N(Cc2cc3ccccc3o2)C(=O)c2cccc3ccccc23)c2cc(OCCCO)ccc2N1C(=O)c1ccc2ccccc2c1 (stereo not given in full) | -0.546 (inactive) | 0.0931 | 0.92 (inactive) | 0.0881 (inactive) | 0.547 (inactive) | 0.286 (inactive) | 0.552 | -0.764 (inactive) | -0.797 (inactive) | -2.19 | 0.668 | 0.935 | 0.0108 | 0.364 | -1.98 | 1.93 | -1.18 (inactive) | -0.276 | -0.42 | -1.55 (inactive)
C=CCC(OC(C)=O)[C@@H]1[C@@H](N(Cc2cc3ccccc3o2)C(=O)Cc2ccc(OC)cc2)c2cc(OCCCO)ccc2N1C(=O)Cc1ccc(OC)cc1 (stereo not given in full) | -0.759 (inactive) | 0.0091 | 2.19 (inactive) | 0.297 (inactive) | 1.23 (inactive) | 0.336 (inactive) | -0.0725 | -0.685 (inactive) | -0.727 (inactive) | -2.19 | 0.3 | 1.71 | 0.128 | 0.708 | -1.74 | 2.14 | -0.184 (inactive) | -0.566 | 0.799 | -0.914 (inactive)
